A number with no mark means an inactive call. Calls follow the shape of the dose curve; as a rule, active = well fitted inhibition curve with a large enough effect; inconclusive = small, poorly fitted or top-dose-only effect; inactive = flat fitted curve, though single readings scatter.
Target: Phosphoglycerate kinase, glycosomal (Trypanosoma brucei brucei) (UniProt P07378)
Assay: qHTS Validation Assay to Find Inhibitors of Phosphoglycerate Kinase (AID 504547);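 also: control wells lack PGK and mark full inhibition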
Conditions: enzymatic PGK inhibition, coupled luminescence read-out; series mostly up to 57.5 µM; activity, negative = inhibition: at the top concentration
Method in brief: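 In TEA buffer (100mM, pH 7.6) containing 5mM MgCl2 and 0.01% Tween-20, the GAPDH-coupled PGK reaction proceeded for 60 minutes at room temperature before a single luminescence reading using Kinase-Glo Plus.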

Chain of Phosphoglycerate kinase, glycosomal (Trypanosoma brucei brucei) (P07378 whole entry, looked up): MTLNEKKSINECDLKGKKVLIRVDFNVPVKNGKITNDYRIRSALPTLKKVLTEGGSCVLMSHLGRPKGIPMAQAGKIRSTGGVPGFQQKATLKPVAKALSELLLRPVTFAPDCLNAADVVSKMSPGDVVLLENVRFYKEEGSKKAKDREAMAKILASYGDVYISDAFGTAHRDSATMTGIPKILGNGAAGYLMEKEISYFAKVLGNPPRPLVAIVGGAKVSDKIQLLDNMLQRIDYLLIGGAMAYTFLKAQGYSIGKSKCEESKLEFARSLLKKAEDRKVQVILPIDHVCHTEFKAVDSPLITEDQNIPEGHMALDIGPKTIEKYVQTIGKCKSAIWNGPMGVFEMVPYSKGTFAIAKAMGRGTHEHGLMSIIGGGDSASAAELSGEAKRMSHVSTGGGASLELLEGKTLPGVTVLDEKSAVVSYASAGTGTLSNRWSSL

Row | SMILES | activity, negative = inhibition
1 | C[N+](C)(C)CCO | 0.483%
2 | O=[N+]([O-])c1ccc(-c2nc(-c3ccc(F)cc3)c(-c3ccncc3)[nH]2)cc1 | -7.31%
3 | O=C1NC(=O)/C(=C/c2ccc3c(c2)OC(F)(F)O3)S1 | 16.4%
4 | NC(N)=NCCCCN=C(N)N | 6.95%
5 | O=C1NC(c2cccc([N+](=O)[O-])c2)=CCN1c1ccccc1O | 1.48%
6 | Clc1ccc2c(c1)N=C(N1CCNCC1)c1ccccc1N2 | 15.4%
7 | Brc1ccc([C@H]2CN3CCSC3=N2)cc1 | -2.39%
8 | COc1ccccc1N1CCN(CCN2C(=O)CC3(CCCC3)CC2=O)CC1 | 9.75%
9 | COC(=O)C1=CO[C@@H](O)[C@@H]2C(CO)=CC[C@H]12 | 8.54%
10 | Nc1ncnc2n[nH]c(Nc3ccc(F)cc3)c12 | 7.31%
11 | Cn1cnc2c(NCc3ccccc3)nc(NCCO)nc21 | -1.4%
12 | N[C@@H](Cn1ccc(=O)c(O)c1)C(=O)O | 11.5%
13 | CCN(CC)CCNC(=O)c1ccc(NS(C)(=O)=O)cc1 | 0.5%
14 | COc1cccc2c1[C@@H]1CN(CCCCn3c(=O)[nH]c4c(sc5ncc(-c6ccccc6)nc54)c3=O)C[C@@H]1CO2 | 6.98%
15 | CC(C)N(CCC(=O)c1ccc2ccccc2c1)Cc1ccccc1 | 7.47%
16 | CN(C)c1cc2c(Nc3ccc4c(cnn4Cc4ccccc4)c3)ncnc2cn1 | 8.83%
17 | Cc1nn(-c2ccccc2)c(C)c1/C=N/N1CCN(Cc2ccccc2)CC1 | 5.92%
